Calls of active or inactive are those of the source.

The source of these data is PubChem BioAssay.

Assay [1] in a line: binders of probe aFSTL3 on microarray, primary screen, stem cell growth factor project, biochemical, small-molecule microarray, fluorescence 635/667 (AID 1064).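 Note: measures binding of the biotinylated anti-FSTL3 antibody to printed compounds.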 As to conditions: higher = more signal.
A short description of assay [2]: binders from COS7 lysate, DM2A8 probe, primary screen, torsin A project, cell lysate, small-molecule microarray, fluorescence 635/667 (AID 1065). Particulars: higher = more signal, COS7 lysate expressing mutant human TOR1A.
Assay [3] can be described thus: binders of probe aFGF2 on microarray, primary screen, stem cell growth factor project, biochemical, small-molecule microarray, fluorescence 635/667 (AID 1067).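 Note: measures binding of biotinylated aFGF2 protein to printed compounds on slides; z-score merges feature fluorescence and signal-to-noise across triplicate slides.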 As to conditions: higher = more signal.
The nature of assay [4]: binders of probe aFGF10 on microarray, primary screen, stem cell growth factor project, biochemical, small-molecule microarray, fluorescence 635/667 (AID 1071).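 Note: score merges 667 nm spot intensity and signal to noise from triplicate slides.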 As to conditions: higher = more signal.
Assay [5] deals with Neurogenic locus notch homolog protein 2 (Homo sapiens) (UniProt Q04721). Put plainly: Notch2 binders on small-molecule microarrays, primary screen, biochemical, small-molecule microarray, 635 nm fluorescence, stem cell growth factors (AID 1073). Particulars: Notch2 binding, higher = more signal.
Sequence of Neurogenic locus notch homolog protein 2 (Homo sapiens) (Q04721 whole entry, looked up, canonical isoform): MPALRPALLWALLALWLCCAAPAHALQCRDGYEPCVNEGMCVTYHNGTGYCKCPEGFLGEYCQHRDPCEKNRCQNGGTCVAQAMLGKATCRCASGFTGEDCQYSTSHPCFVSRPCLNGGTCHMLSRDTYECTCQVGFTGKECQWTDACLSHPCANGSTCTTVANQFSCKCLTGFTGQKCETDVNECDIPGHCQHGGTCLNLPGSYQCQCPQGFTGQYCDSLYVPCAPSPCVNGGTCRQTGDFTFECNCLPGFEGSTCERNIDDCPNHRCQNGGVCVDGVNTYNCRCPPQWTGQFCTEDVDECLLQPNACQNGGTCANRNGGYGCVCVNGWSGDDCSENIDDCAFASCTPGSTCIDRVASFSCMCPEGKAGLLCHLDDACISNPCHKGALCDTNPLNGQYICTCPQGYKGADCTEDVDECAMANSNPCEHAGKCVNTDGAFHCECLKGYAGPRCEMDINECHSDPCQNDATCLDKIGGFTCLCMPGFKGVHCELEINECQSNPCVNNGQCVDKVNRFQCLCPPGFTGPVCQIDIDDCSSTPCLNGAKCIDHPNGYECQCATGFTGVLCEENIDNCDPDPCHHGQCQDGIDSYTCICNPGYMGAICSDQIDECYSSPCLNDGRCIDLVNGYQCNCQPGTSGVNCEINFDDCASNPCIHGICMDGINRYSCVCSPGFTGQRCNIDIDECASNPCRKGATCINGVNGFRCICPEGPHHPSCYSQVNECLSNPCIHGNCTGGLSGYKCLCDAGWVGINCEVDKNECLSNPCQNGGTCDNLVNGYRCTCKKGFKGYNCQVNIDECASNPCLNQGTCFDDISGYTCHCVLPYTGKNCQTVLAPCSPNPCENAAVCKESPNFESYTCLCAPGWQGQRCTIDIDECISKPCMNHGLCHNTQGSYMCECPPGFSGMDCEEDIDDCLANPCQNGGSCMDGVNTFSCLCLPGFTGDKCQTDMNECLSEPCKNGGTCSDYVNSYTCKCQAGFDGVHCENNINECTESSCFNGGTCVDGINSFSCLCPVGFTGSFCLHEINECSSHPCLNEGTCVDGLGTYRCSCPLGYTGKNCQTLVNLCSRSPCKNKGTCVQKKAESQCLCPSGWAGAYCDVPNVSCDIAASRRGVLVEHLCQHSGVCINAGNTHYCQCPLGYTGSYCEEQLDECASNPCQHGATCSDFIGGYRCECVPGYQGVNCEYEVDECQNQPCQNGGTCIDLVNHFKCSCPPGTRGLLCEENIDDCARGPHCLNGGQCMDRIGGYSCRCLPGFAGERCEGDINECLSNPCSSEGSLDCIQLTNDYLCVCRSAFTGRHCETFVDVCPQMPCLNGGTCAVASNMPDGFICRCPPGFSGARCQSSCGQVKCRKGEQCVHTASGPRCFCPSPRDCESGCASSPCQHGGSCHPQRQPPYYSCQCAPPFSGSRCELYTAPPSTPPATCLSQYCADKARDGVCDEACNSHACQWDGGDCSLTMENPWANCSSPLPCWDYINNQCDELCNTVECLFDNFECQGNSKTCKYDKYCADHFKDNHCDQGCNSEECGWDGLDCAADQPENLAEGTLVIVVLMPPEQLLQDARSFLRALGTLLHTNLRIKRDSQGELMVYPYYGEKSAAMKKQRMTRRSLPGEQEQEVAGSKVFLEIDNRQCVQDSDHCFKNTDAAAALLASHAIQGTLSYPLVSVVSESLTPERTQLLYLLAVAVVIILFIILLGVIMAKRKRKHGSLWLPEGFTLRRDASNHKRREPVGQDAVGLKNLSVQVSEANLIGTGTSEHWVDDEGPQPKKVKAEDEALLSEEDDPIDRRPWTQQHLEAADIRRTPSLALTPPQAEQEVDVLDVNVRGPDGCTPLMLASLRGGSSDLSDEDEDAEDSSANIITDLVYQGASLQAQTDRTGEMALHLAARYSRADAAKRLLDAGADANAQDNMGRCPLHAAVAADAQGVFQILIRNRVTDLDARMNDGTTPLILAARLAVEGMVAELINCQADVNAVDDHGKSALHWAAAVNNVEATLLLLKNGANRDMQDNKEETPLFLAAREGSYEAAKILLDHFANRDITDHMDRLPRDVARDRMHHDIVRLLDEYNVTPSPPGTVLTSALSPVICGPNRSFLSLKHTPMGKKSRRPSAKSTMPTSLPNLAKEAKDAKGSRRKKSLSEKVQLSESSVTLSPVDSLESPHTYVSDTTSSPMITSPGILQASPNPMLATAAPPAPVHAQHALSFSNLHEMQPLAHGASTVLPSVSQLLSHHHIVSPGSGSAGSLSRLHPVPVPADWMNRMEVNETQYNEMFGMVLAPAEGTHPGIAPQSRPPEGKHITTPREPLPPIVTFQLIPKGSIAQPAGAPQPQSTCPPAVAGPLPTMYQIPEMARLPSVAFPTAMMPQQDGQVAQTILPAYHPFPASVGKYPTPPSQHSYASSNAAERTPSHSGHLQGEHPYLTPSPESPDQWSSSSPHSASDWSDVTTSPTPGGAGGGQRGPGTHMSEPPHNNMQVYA
Assay [6] concerns the target Pro-neuregulin-1, membrane-bound isoform (Homo sapiens) (UniProt Q02297). Put plainly: NRG1 binders on small-molecule microarrays, primary screen, psychiatric disease protein project, biochemical, small-molecule microarray, fluorescence 635/667 (AID 1075).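 Note: score combines 667 nm spot fluorescence with signal to noise.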 As to conditions: NRG1 binding, 635 nm fluorescence, higher = more signal.
Assay [7] has as its system Neuregulin-1 EGF-like domain. Put plainly: binders of neuregulin-1 EGF-like domain, primary screen, biochemical, small-molecule microarray, 635 nm fluorescence (AID 1081).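 Note: binding of the protein to compounds printed on small-molecule microarray slides.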 Particulars: small-molecule microarray binding, higher = more signal.
Assay [8] can be described thus: FRG1 promoter luciferase signal modulators, primary screen, FRG1 inhibition for FSHD, cell-based, C2C12 myotubes, firefly/Renilla luciferase, luminescence (AID 1084). As to conditions: higher = more signal, called active from +8 up or from −8 down.
Assay [9] can be described thus: binders of probe aFST on microarray, primary screen, stem cell growth factor project, biochemical, small-molecule microarray, fluorescence 635/667 (AID 1086).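 Note: score merges 667 nm fluorescence with signal-to-noise of each printed compound spot.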 Particulars: higher = more signal.
A short description of assay [10]: binders of probe aHhip on microarray, primary screen, stem cell growth factor project, biochemical, small-molecule microarray, fluorescence 635/667 (AID 1087).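 Note: score merges spot fluorescence at 667nm with spot signal to noise ratio.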 As to conditions: higher = more signal.

Sequence of Pro-neuregulin-1, membrane-bound isoform (Homo sapiens) (Q02297 whole entry, looked up, the tested form may be a part, canonical isoform): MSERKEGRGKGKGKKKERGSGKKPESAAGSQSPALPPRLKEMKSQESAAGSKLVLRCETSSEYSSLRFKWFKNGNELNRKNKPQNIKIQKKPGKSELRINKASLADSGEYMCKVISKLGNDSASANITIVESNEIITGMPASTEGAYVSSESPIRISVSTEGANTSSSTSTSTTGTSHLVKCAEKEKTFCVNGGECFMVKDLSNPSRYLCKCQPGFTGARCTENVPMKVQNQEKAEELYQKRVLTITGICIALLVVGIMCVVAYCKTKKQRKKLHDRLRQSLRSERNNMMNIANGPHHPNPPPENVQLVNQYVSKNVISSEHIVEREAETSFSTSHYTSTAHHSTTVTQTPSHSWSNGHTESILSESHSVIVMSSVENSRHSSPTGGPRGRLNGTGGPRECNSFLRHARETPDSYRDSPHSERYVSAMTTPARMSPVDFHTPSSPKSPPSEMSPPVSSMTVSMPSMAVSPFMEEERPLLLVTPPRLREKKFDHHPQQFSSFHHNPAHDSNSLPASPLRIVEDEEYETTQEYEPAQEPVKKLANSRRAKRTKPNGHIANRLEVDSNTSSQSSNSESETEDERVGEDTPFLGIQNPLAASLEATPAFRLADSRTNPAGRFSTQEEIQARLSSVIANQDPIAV

On to `COc1ccc(C(O)C2C=CC3C(=O)N(C)C(=O)C3N2N(c2ccccc2)c2ccccc2)cc1` (stereo not given), for which the composite z-score in assay [1] was found to be 0.967; in assay [2], 1.17; in assay [3], 0.0148; in [4], 0.209; in assay [5] it was 1.41; in [6], 0.941. For the same compound, the composite z-score in assay [7] was 1.22; in [9], 0.982; in assay [10], 0.0972. Moreover, in assay [8], the z-score was 0.57 (inactive).
Regarding `C=CCOC(=O)[C@H]1[C@@H]2C(=O)O[C@@H](c3ccccc3)[C@@H](c3ccccc3)N2[C@@H](c2ccc(OCCOC(=O)[C@H]3C[C@H]4C(=O)N[C@@H](CC(C)C)C(=O)N4[C@H]3c3ccc(O)cc3)cc2)[C@]12C(=O)Nc1ccccc12`, the composite z-score was -0.109 in assay [1]; 1.34 in assay [2]; -0.079 in [3]; 0.868 in assay [4]; 1.46 in assay [5]; 1.45 in [6]. For the same compound, the composite z-score stood at 1.43 in assay [7], 0.174 in assay [9] and 0.213 in assay [10]. Besides, the z-score in [8] is -0.0648 (inactive).
Consider `C=C(COC)/C(=C/C[C@H](OC(C)=O)c1ccccc1OCCO)c1cc(C(=O)OC)ccc1OC`, for which the composite z-score in assay [1] was -0.398; in [2] it was 0.275; in assay [3], -0.0948; in assay [4] it was 1.05; in [5] it was -0.738; in assay [6], 0.727. The composite z-score in [7] is 1.28; in [9], 0.318; in assay [10] it was -0.0003. Also, the z-score in [8] is 0.181 (inactive).
For the compound `CN(C)c1ccc(C(O)C2C=CC3C(=O)N(Cc4ccccc4)C(=O)C3N2n2cnnc2)cc1` (stereo not given), the composite z-score is 0.0652 in assay [1]; 0.0666 in [2]; -0.0303 in assay [3]; 0.0521 in [4]; 0.0282 in assay [5]; -0.161 in assay [6]. The composite z-score in [7] is -0.103; in [9], 0.198; in [10], 0.244. Further, in assay [8], the z-score is -1.18 (inactive).
Consider `COC(=O)[C@@]1(Cc2ccc(F)cc2)[C@H]2c3cc(C(=O)N4CCCC4)n(Cc4ccccn4)c3C[C@H]2CN1C(=O)c1ccccc1`, for which the composite z-score is 0.116 in assay [1]; -0.89 in assay [2]; 0.272 in [3]; 1.22 in assay [4]; 1.71 in [5]; 1.29 in [6]. For the same compound, the results for the composite z-score in [7], in assay [9] and in [10] were 1.4, 0.987 and 0.685, respectively. For the same compound, in [8], the z-score was 0.755 (inactive).
Take `CCOC(=O)C[C@H]1[C@H](OC(=O)c2ccccc2-c2ccccc2)[C@@H](NC(=O)c2ccc3ccccc3c2)c2cc(OCCCO)ccc2N1C(=O)Cc1ccc(OC)cc1`: the composite z-score was 0.225 in assay [1]; 0.0793 in assay [2]; -0.118 in assay [3]; 0.162 in assay [4]; -0.105 in assay [5]; 0.0671 in [6]. Besides, the composite z-score in [7] was -0.58; in [9], 0.206; in assay [10] it was -0.0645. Moreover, the z-score in [8] is 1.11 (inactive).
As for `COc1ccc([Si](C)(C)[C@@H]2[C@@H](CC(=O)N(CCO)Cc3ccccc3)O[C@]3(C(=O)N(Cc4ccc(N5C(=O)c6cccc7cccc5c67)cc4)c4ccccc43)[C@H]2C)cc1`, the composite z-score in assay [1] was -0.0031; in [2], 0.407; in assay [3], -0.0876; in assay [4], 0.181; in [5] it was 0.494; in assay [6], 0.933. The composite z-score in assay [7] is 0.956; in [9] it was -0.0542; in assay [10], -0.353. Further, the z-score in [8] was -1.76 (inactive).
In the case of `CN1C(=O)C2C(C3CC3)C=C3CN(Cc4cccc(Cl)c4)[C@@H]([C@@H](O)Cc4ccccc4)C3C2C1=O` (stereo not given in full), the composite z-score was -0.357 in assay [1]; 0.268 in [2]; -0.229 in assay [3]; 0.0719 in assay [4]; 0.999 in assay [5]; 1.03 in assay [6]. Besides, the figures for the composite z-score in [7], in assay [9] and in assay [10] were 1.23, -0.156 and 0.0854, respectively. The z-score in assay [8] was -1.31 (inactive).
As to `CCCC=C(CCC)[C@@H](NC(=O)c1ccc(C(F)(F)F)cc1)c1ccc(C(F)(F)F)cc1`, the composite z-score in assay [1] was found to be 0.625; in assay [2] it was 0.629; in [3], 0.171; in [4], 0.669; in assay [5], 1.57; in assay [6] it was 1.82. Further, the composite z-score in assay [7] is 0.588; in [9] it was 1.04; in assay [10], -0.0965. In assay [8], the z-score is -4.76 (inactive).
With `COc1ccc([Si](C)(C)[C@@H]2[C@@H](CC(=O)N(CCO)Cc3ccccc3)O[C@]3(C(=O)N(Cc4ccc(I)cc4)c4ccccc43)[C@H]2C)cc1`, the composite z-score in assay [1] was 0.44; in assay [2], 1.2; in assay [3] it was -0.0403; in assay [4], 0.0554; in assay [5], 0.512; in assay [6], 0.136. The composite z-score in assay [7] is 0.83; in assay [9], 0.621; in [10], 1. Moreover, in assay [8], the z-score is -2.04 (inactive).
With `CCOC(=O)C[C@H]1[C@H](OC(=O)Cc2ccc3c(c2)OCO3)[C@@H](NC(=O)c2ccc3ccccc3n2)c2cc(OCCCO)ccc2N1C(=O)Cc1ccc(OC)cc1`, the composite z-score is -0.238 in assay [1]; 0.38 in [2]; -0.0785 in [3]; 0.205 in [4]; 0.761 in [5]; 1.17 in assay [6]. Moreover, the composite z-score is 0.38 in assay [7], 0.447 in [9] and -0.0994 in [10]. In addition, in [8], the z-score was -0.876 (inactive).
Regarding `CC1=C([C@H](O)CCc2ccccc2)[C@H](CO)n2c(=O)n(-c3ccccc3)c(=O)n2C1`, the composite z-score was -0.312 in [1]; -0.322 in [2]; -0.159 in [3]; 0.0052 in assay [4]; -0.371 in assay [5]; -0.355 in assay [6]. Also, the composite z-score in assay [7] was -0.56; in assay [9], -0.429; in assay [10] it was -0.236. In addition, the z-score in assay [8] is -0.973 (inactive).
For `C=CCNC(=O)[C@H]1[C@@H]2C(=O)O[C@@H](c3ccccc3)[C@@H](c3ccccc3)N2[C@@H](c2ccc(OCCO)cc2)[C@]12C(=O)Nc1ccccc12`, the composite z-score is -0.0085 in assay [1]; 0.586 in assay [2]; 0.083 in [3]; 0.331 in assay [4]; -0.353 in assay [5]; 1.65 in assay [6]. Further, the composite z-score was 1.13 in assay [7], -0.189 in assay [9] and -0.613 in assay [10]. Moreover, the z-score in [8] is -2.89 (inactive).
Turning to `O=C1OCCC=C[C@H]2OC34C=CCN(c5ccc6ccccc6c5)C(=O)[C@H]3N(CCO)C(=O)[C@@H]4C12` (stereo not given in full), the composite z-score in assay [1] was -0.562; in assay [2], -0.171; in assay [3], -0.119; in [4], -0.175; in assay [5], -0.397; in assay [6] it was -0.863. In addition, the composite z-score was 0.464 in [7], -0.847 in [9] and -0.672 in assay [10]. Besides, in [8], the z-score was 0.149 (inactive).
